PubChem BioAssay (NCI)
Several values for one entry are separate records, joined by “and”; a condition that tells them apart may be missing. Equal entries are not always repeated. The panel holds about 83,000 compounds, 20% with a hit somewhere; the sample as a whole holds those more often.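 Single-concentration screen, 48 h exposure, 96-well plates. Endpoint: percent growth. Below 10 = active.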 Activity calls are given as the source filed them.

Assays:
Assay in all cases: NCI-60 one-dose screen, 48 h (100 = growth as untreated, 0 = no growth, -100 = all killed)
Conditions in all cases: 10 µM unless noted
NCI-H23 lung = test system: NCI-H23 lung
NCI-H226 lung = test system: NCI-H226 lung
NCI-H322M lung = test system: NCI-H322M lung
HOP-62 NSCLC = test system: HOP-62 NSCLC
NCI-H460 lung = test system: NCI-H460 lung
HOP-92 NSCLC = test system: HOP-92 NSCLC
NCI-H522 lung = test system: NCI-H522 lung
A549/ATCC NSCLC = test system: A549/ATCC NSCLC
786-0 renal = test system: 786-0 renal
COLO 205 colon = test system: COLO 205 colon

Row | Structure (SMILES) | growth (NCI-H23 lung) | growth (NCI-H226 lung) | growth (NCI-H322M lung) | growth (HOP-62 NSCLC) | growth (NCI-H460 lung) | growth (HOP-92 NSCLC) | growth (NCI-H522 lung) | growth (A549/ATCC NSCLC) | growth (786-0 renal) | growth (COLO 205 colon)
1 | CCOc1ccc2nc3cc(N)ccc3c(N)c2c1 | 46.3% (inactive) and 40.5% (inactive) | 20.2% (inactive) and 44.6% (inactive) | 36.7% (inactive) and 28.8% (inactive) | 23% (inactive) and 26.8% (inactive) | 29.3% (inactive) and 61.9% (inactive) | 58.3% (inactive) | 0.893% (active) and 10.4% (inactive) | 77.6% (inactive) and 77.2% (inactive) | 24.2% (inactive) and 13.8% (inactive) | 71.1% (inactive) and 75.9% (inactive)
2 | CC[N+](CC)(CC(=O)Nc1c(C)cccc1C)Cc1ccccc1 | 85.4% (inactive) and 99.4% (inactive) | 87% (inactive) and 97.8% (inactive) | 110% (inactive) and 93.8% (inactive) | 85.2% (inactive) and 93.2% (inactive) | 100% (inactive) and 101% (inactive) | 112% (inactive) and 90.7% (inactive) | 92% (inactive) | 106% (inactive) and 98.5% (inactive) | 103% (inactive) | 103% (inactive)
3 | COc1cc(-c2nccc3cc4c(cc23)OCO4)cc(OC)c1OC | 56.9% (inactive) and 46.7% (inactive) | 62.9% (inactive) and 49.7% (inactive) | 66.1% (inactive) and 71.6% (inactive) | 38.1% (inactive) and 39.4% (inactive) | 18.1% (inactive) and 14.8% (inactive) | 58.3% (inactive) | -0.618% (active) | 46.6% (inactive) and 38.9% (inactive) | 38.6% (inactive) and 66.7% (inactive) | 11.2% (inactive) and -13.8% (active)
4 | CC(C)C(=O)Nc1ccc([N+](=O)[O-])c(C(F)(F)F)c1 | 89.5% (inactive) and 93.9% (inactive) | 72.5% (inactive) and 82.8% (inactive) | 104% (inactive) and 113% (inactive) | 94.9% (inactive) and 84.2% (inactive) | 83.8% (inactive) and 109% (inactive) | 53.9% (inactive) and 91.1% (inactive) | 79.2% (inactive) and 79.1% (inactive) | 81.4% (inactive) and 103% (inactive) | 96.4% (inactive) and 87.2% (inactive) | 93.5% (inactive) and 117% (inactive)
5 | CC(=O)Nc1cc(S(=O)(=O)O)cc2cc(S(=O)(=O)O)c(N=Nc3ccccc3)c(O)c12 | 96.3% (inactive) and 101% (inactive) | 99.7% (inactive) and 105% (inactive) | 112% (inactive) and 91.9% (inactive) | 140% (inactive) and 98.6% (inactive) | 104% (inactive) and 103% (inactive) | 82% (inactive) and 102% (inactive) | 112% (inactive) and 82.3% (inactive) | 108% (inactive) and 97% (inactive) | 106% (inactive) and 103% (inactive) | 99.7% (inactive) and 109% (inactive)
6 | COc1ccc(Cn2c(NCCN=C(N)N)nc(=O)n(Cc3ccc(F)cc3)c2=O)cc1 | 102% (inactive) and 89.5% (inactive) | 97.3% (inactive) and 95.3% (inactive) | 83% (inactive) and 90.7% (inactive) | 71.6% (inactive) and 85.7% (inactive) | 106% (inactive) and 104% (inactive) | 82.8% (inactive) | 90.2% (inactive) and 97.2% (inactive) | 108% (inactive) and 107% (inactive) | 98.5% (inactive) and 103% (inactive) | 105% (inactive) and 97.8% (inactive)
7 | CC1CCCC(=O)O1 (stereo not given) | 104% (inactive) and 97.1% (inactive) | 93.3% (inactive) and 101% (inactive) | 106% (inactive) | 94.3% (inactive) and 96.5% (inactive) | 104% (inactive) and 112% (inactive) | 91.8% (inactive) | 86.3% (inactive) and 104% (inactive) | 108% (inactive) and 97.9% (inactive) | 92.6% (inactive) and 93.3% (inactive) | 107% (inactive) and 122% (inactive)
8 | Cc1cc(-c2ccc(NS(=O)(=O)c3ccccc3)c(C)c2)ccc1NS(=O)(=O)c1ccccc1 | 85% (inactive) and 97.8% (inactive) | 82.2% (inactive) and 92.1% (inactive) | 92.7% (inactive) and 121% (inactive) | 94.2% (inactive) and 111% (inactive) | 78% (inactive) and 87.6% (inactive) | 83.3% (inactive) and 88% (inactive) | 52.8% (inactive) and 64.8% (inactive) | 67% (inactive) and 80.5% (inactive) | 96.8% (inactive) and 107% (inactive) | 91.9% (inactive) and 121% (inactive)
9 | COc1c(/C(C)=N/N=c2sc(C(C)=O)nn2-c2ccc(Cl)cc2)c(Oc2ccccc2)c(OC)c2occc12 | 89.6% (inactive) and 98% (inactive) | 98.9% (inactive) and 97.4% (inactive) | 89.8% (inactive) and 100% (inactive) | 88.6% (inactive) and 98.3% (inactive) | 99.2% (inactive) and 103% (inactive) | 90.9% (inactive) and 93.5% (inactive) | 91.5% (inactive) and 79.8% (inactive) | 108% (inactive) and 102% (inactive) | 102% (inactive) | 114% (inactive) and 111% (inactive)
10 | CC(=O)Nc1ccc2cc3ccc(NC(C)=O)cc3nc2c1 | 74.2% (inactive) and 75% (inactive) | 71% (inactive) and 69.8% (inactive) | 64.3% (inactive) and 46.1% (inactive) | 70.9% (inactive) and 67% (inactive) | 93.6% (inactive) and 106% (inactive) | 60.6% (inactive) | 74.3% (inactive) and 77.7% (inactive) | 107% (inactive) and 115% (inactive) | 63.9% (inactive) and 52.1% (inactive) | 93.7% (inactive) and 91.4% (inactive)
11 | O=C(Cc1cccc2ccccc12)N/N=C/c1ccc2c(c1)CCC2 | 88.5% (inactive) | 97.3% (inactive) | 84.3% (inactive) | 67.1% (inactive) | 81.5% (inactive) | 92.9% (inactive) | 23.5% (inactive) | 65.8% (inactive) | 88% (inactive) | 82% (inactive)
12 | CCc1c(CC(=O)O)c2cc(C)ccc2n1Cc1ccc(Cl)cc1 | 97.3% (inactive) and 90% (inactive) | 94.9% (inactive) and 97.8% (inactive) | 76.3% (inactive) and 280% (inactive) | 94.7% (inactive) and 70.2% (inactive) | 103% (inactive) and 95.8% (inactive) | 88% (inactive) and 91.7% (inactive) | 85% (inactive) and 81.5% (inactive) | 89.1% (inactive) and 87.3% (inactive) | 106% (inactive) and 47% (inactive) | 123% (inactive)
13 | Oc1c(Cl)cc(Cl)cc1Sc1cc(Cl)cc(Cl)c1O | 11.4% (inactive) and 6.4% (active) and 76% (inactive) | 94.5% (inactive) and 48.1% (inactive) and 88.3% (inactive) | 25.6% (inactive) and 33.1% (inactive) and 87.1% (inactive) | 85.8% (inactive) and 61.6% (inactive) | 7.66% (active) and 11.8% (inactive) and 62.3% (inactive) | -12.5% (active) and -28.3% (active) and 32.7% (inactive) | 2.94% (active) and -18.8% (active) and 48.9% (inactive) | 62.5% (inactive) and 8.2% (active) and 88.4% (inactive) | 47.7% (inactive) and 104% (inactive) | 118% (inactive) and 87.9% (inactive) and 110% (inactive)
14 | Cn1cnc([N+](=O)[O-])c1Sc1ncnc2nc[nH]c12 | 72.9% (inactive) and 79.9% (inactive) | 51.2% (inactive) and 72.4% (inactive) | 55.1% (inactive) and 47.5% (inactive) | 37.2% (inactive) and 20.8% (inactive) | 70.4% (inactive) and 69% (inactive) | 60.7% (inactive) and 61.4% (inactive) | 65.1% (inactive) and 85.9% (inactive) | 82% (inactive) and 107% (inactive) | 36.2% (inactive) | 94.5% (inactive) and 112% (inactive)
